# According to PubChem BioAssay AID743291 (Broad Institute, 2014):
# Potency and affinity values are given separately. The source made the active and inactive calls.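 How the source made its calls: active means signal drop with fitted half-maximal dose at most twice the top valid dose, active in every repeat; inconclusive means repeats disagree, or flat partial inhibition, or poor fit; inactive means inactive in every repeat, including opposite effects.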
# Target: Caspase-3 (Homo sapiens) (UniProt P42574)
# Assay: caspase-3 enzyme inhibitors, selectivity check, dose response, selectivity assay for caspase-6 allosteric inhibitor project, biochemical, fluorescence, cherry-picked samples (AID 743291)
# Details: Recombinant caspase-3, Z-DEVD-R110 cleavage fluorescence; series mostly up to 35 µM; activity change, negative = inhibition: at the top concentration
# Caspase-3 (Homo sapiens), sequence (P42574 whole entry, looked up): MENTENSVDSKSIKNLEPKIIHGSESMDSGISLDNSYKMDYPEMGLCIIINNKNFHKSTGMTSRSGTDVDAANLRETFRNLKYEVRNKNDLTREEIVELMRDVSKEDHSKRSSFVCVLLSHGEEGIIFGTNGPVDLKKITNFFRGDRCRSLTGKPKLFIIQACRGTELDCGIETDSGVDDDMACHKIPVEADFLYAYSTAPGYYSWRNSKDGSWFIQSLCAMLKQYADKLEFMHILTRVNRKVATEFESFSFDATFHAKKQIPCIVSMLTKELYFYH
row,SMILES,"activity change, negative = inhibition"
1,C/C(CC(=O)N1CCCC1)=N\NC(=O)c1cc2ccccc2cc1O,0.574% (inactive)
2,CC(C)(C)c1ccc(NC(=O)COC(=O)c2ccc([N+](=O)[O-])s2)cc1,-9.48% (inactive)
3,CCCN(C(=O)c1cccc(-n2cccc2)c1)c1c(N)n(Cc2ccccc2)c(=O)[nH]c1=O,-0.571% (inactive)
4,O=C(Nc1ccc(S(=O)(=O)Nc2cnc3ccccc3n2)cc1)c1ccc(Cl)c([N+](=O)[O-])c1,2.61% (inactive)
5,O=C(C[C@@H]1C[C@H]2c3cc(NC(=O)NC4CCCCC4)ccc3O[C@H]2[C@H](CO)O1)NCc1ccccn1,7.7% (inactive)
6,O=P(c1ccccc1)(c1ccccc1)c1cc(S(=O)(=O)O)ccc1O,0.416% (inactive)
7,COc1ccc(C(=O)OCC(=O)Nc2ncc([N+](=O)[O-])s2)cc1OC,-5.7% (inactive)
8,O=c1c(O)cccc2cc(O)c(O)c(O)c12,-2.98% (inactive)
9,Nc1cc(S(=O)(=O)O)cc([N+](=O)[O-])c1O,8.37% (inactive)
10,O=C1NC(=O)C(=Cc2ccccc2[N+](=O)[O-])S1,1.62% (inactive)
11,COc1ccc([N+](=O)[O-])cc1NC(=O)CCS(=O)(=O)c1ccc(Br)cc1,5.2% (inactive)
12,COc1cc(C)c2c(c1C=O)Oc1c(c(C)c(O)c3c1C(O)OC3=O)OC2=O (stereo not given),4.05% (inactive)
13,O=C(O)C1Nc2c(Cl)cc(Cl)c(Cl)c2C2C=CCC12 (stereo not given),6.61% (inactive)
14,CC(CNc1ccccc1O)C(=O)O (stereo not given),-2.67% (inactive)
15,O=S(=O)(O)c1cc(O)c2cc(Nc3ccccc3)ccc2c1,1.26% (inactive)
16,Cc1c(NC(=O)C(C)OC(=O)c2ccc([N+](=O)[O-])s2)c(=O)n(-c2ccccc2)n1C (stereo not given),-0.097% (inactive)
17,Cc1ccc(NC(=O)CN(C)C(=O)c2cccc(-n3cccc3)c2)cc1,2.64% (inactive)
18,O=C(O)Cc1ccc(-n2cccc2)cc1,2.88% (inactive)
19,CN(C)CCCNc1cc(O)c2ncccc2c1,4.7% (inactive)
20,Oc1cc(O)cc(C=Cc2ccc(O)c(O)c2)c1,0.444% (inactive)
